Experimental data from PubChem BioAssay.

Test: inhibitors of PAF-induced NFkB signaling in CF airway cells, dose response, cell-based, uHTS hits, panel, cytotoxicity readout (AID 624344)
Conditions: CF bronchial epithelial cells, PAF-induced NFkB reporter inhibition, with PAF, run 1; at 79 µM (top of the series) unless noted

Going from `CC(C)c1nc(NCCO)c(C#N)c2c1CCCC2` to `Oc1ccc(CCNc2ncnc3ccc(Cl)cc23)cc1`, the inhibition rises from 112% to 113%.

`COc1ccc2[nH]c3c(c2c1)CCNC3=O` and `COc1ccc2[nH]c3c(c2c1)CC(C)NC3=O` (stereo not given) are the same in inhibition: 103% for the first, 103% for the second.

First: Cc1nc2sc(C(N)=O)c(N)c2c(C)c1CC(=O)c1ccccc1
Second: Cc1[nH]nc2ncc(C(=O)c3ccccc3O)cc12
The inhibition of the first is lower: 101% for the first, 109% for the second.

Compared with `O=C(Nc1nc2ccc(F)cc2s1)C1CCN(S(=O)(=O)c2cc([N+](=O)[O-])ccc2Cl)CC1`, `O=[N+]([O-])c1ccc2ncnc(N3CCN(Cc4ccc5c(c4)OCO5)CC3)c2c1` is higher in inhibition: 105% for the first, 112% for the second.

Going from `COc1ccc(-c2cn[nH]c2-c2ccc(O)cc2O)cc1` to `COc1ccc(-c2cn[nH]c2-c2ccc(OC)cc2O)cc1`, the inhibition falls from 104% to 103%.

Compared with `COc1ccc2cc(C(N)=O)c(=Nc3ccc(C)cc3)oc2c1`, `COc1ccc(-c2cc(=O)oc3c(C)c(OC(=O)c4cccs4)ccc23)cc1` is lower in inhibition: 87.6% for the first, 66.8% for the second.

Compared with `COc1cccc(-c2nnc3sc(C4CCCCC4)nn23)c1`, `COc1cccc(NC(=O)Nc2nnc(CC(=O)NCc3ccccc3)s2)c1` is lower in inhibition: 111% for the first, 79.8% for the second.

First: FC(F)(F)c1nnc2c(Sc3ccc(Cl)cc3)nc3ccccc3n12
Second: Cn1c(Oc2ccc(Cl)cc2)c(C=O)c2ccccc21
The inhibition of the first is lower: 98% for the first, 104% for the second.

Compared with `c1cc2[nH]snc2c2nc(C3CC3)nc12`, `CCc1c(C)nc2ccc(Br)cc2c1SCCC#N` is higher in inhibition: 101% for the first, 105% for the second.

Compared with `CC(=O)c1cccc(NC(=O)Nc2cccnc2)c1`, `CCN(CC)S(=O)(=O)c1ccc(NC(=O)Nc2cccc(C(F)(F)F)c2)cc1` is lower in inhibition: 119% for the first, 114% for the second.

Compared with `OCCCNc1ncnc2scc(-c3ccc(Cl)cc3)c12`, `CN1CCN(c2ncnc3scc(-c4ccccc4Cl)c23)CC1` is lower in inhibition: 115% for the first, 113% for the second.

First: Cn1nnnc1Sc1ncnc2scc(-c3ccc[nH]3)c12
Second: NC(=O)N/N=C/c1c(Sc2nnnn2-c2ccccc2)nc2ccccn2c1=O
The inhibition of the first is lower: 66.8% for the first, 103% for the second.

Going from `Cc1c(C=O)c(C=O)c(C)n1Cc1ccccc1` to `CC(C)CN=C(NS(=O)(=O)c1ccccc1)C(Cl)(Cl)Cl`, the inhibition falls from 118% to 102%.

First: Clc1cncc(Cl)c1N/N=C/c1ccncc1
Second: Clc1cccc(Nc2ncnc3ccc(Br)cc23)c1
The inhibition of the first is lower: 105% for the first, 109% for the second.

First: CCN1CCN(Cc2ccc(NC(=O)c3ccc(C)c(NC(=O)C(=O)c4c[nH]c5ccccc45)c3)cc2C(F)(F)F)CC1
Second: O=C(Nc1cccc2[nH]ncc12)c1ccc(F)cc1
The inhibition of the first is higher: 103% for the first, 102% for the second.

Going from `CCn1c(Oc2ccccc2F)nc2c1c(=O)n(C)c(=O)n2C` to `Cn1c(=O)c2c(nc(Oc3ccc4ccccc4c3)n2C)n(C)c1=O`, the inhibition falls from 113% to 93.3%.

Compared with `CCOc1ccc(-n2c(C)c(C(C)=O)c3cc(O)ccc32)cc1`, `C=C(C)COc1ccc(-c2[nH]ncc2-c2ccc(OC)cc2)c(O)c1` is higher in inhibition: 90% for the first, 114% for the second.

Compared with `CC(C)Nc1ncnc2ccc(Br)cc12`, `Cc1cccc(CNc2ncnc3ccc(-c4ccoc4)cc23)c1` is lower in inhibition: 118% for the first, 114% for the second.

Going from `Cc1[nH]nc2nc(SCC(=O)NCCC3=CCCCC3)n(-c3ccc(Br)cc3)c(=N)c12` to `COc1ccc(Cc2nnc(SCc3ccc([N+](=O)[O-])cc3)o2)cc1`, the inhibition rises from 100% to 113%.

Compared with `Cc1cc(N2CCOCC2)c2c(N)c(Br)cc(C)c2n1`, `Cc1ccc2nc(C(F)(F)F)c(C#N)c(N)c2c1` is lower in inhibition: 118% for the first, 114% for the second.
